tested on: LXRa homodimer (NR concentration 270 nM); experiment: PBM binding z-score (relative to random genomic background probes); higher = stronger binding; sequences stand for … in GC…GCGATTGACAGCGTAGAATGAAGG
How it was run: (§1)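 Binding z-scores were set against random background probes. The data came from custom Agilent 4×180K protein-binding microarrays carrying double-stranded probes with 34-nt variable regions, incubated 1 h with ligand-free nuclear receptor dimers. Partner-specific antibodies detected binding, and scanned fluorescence was regression-normalized.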

Row | Sequence | PBM binding z-score
1 | ACAGACAGGTGAGTGAAGCTAACTCAGCTGGACG | -0.787
2 | ATCTCTAGGTAACAAAGTTCAGTGAATGCCGAAC | 2.1
3 | ACTATTAGTAGAGACGAGGGCAACCGATAGGTTG | 0.152
4 | GCAGACAGGTGAAACGCCGGTAACTCAGGGTGGC | -0.611
5 | ATCTCTAGGTAAGACTCAGTTCACTGAAGAACGC | 0.58
6 | CGTCCAAGGTCAATGCTATGTCAGTGAAAGCATT | 0.645
7 | CGTCCAAGGTCATAGGAGGTCAGTGAAGACAGAT | 4.4
8 | CGTCCAATGTCAGCAGGTCAGTGAAAGCGACGTG | -0.0257
9 | CCTCCAAGGTCAGCAGGTCAGTGAAAGCGACGTG | 0.385
10 | TCTTGTAGATCAACAAGAGGTTAAGAAAGATCGA | 0.311
11 | GGAACGAGGGCATTCGTGTTGATAGCATGGCGAT | -0.449
12 | GCTAGCAGGCCATTTCGGTCACTCAATGACGGGC | -0.0904
13 | TCTAGTTGGTCACGGAGGTCTCACACGACGGGTA | 0.0269
14 | ATATGTAGGTTCGCTGGGGTCATTCAGACTAGGC | 1.89
15 | CCAGACAGGTGAAAGGTAACACAGTCTGGTACGC | -0.29
16 | CGAACTAGGTCAAGGACAATGAATCTCCGCACGC | 0.0804
17 | CAAACTAGGTCAAACGTCAAAGTCGAGCCAACCA | 1.04
18 | CCTTCCGGGTCACTCCAGGTTATAGCATCGGAGT | 1.67
19 | ACTAGCAGGACAAGGGTCACTCAAGATTAGTCCG | 0.432
20 | ACTCCGAGGACAAAGGTCAGAGCTACGCCAGTGA | 1.86

Row | Sequence | PBM binding z-score
21 | CCTAGTTGGTCAAGGGCACACACGCTATAGGTAC | 0.134
22 | ACTCGGAGGACAAAGGTTAGAGCTACGCCAGTGA | 0.0666
23 | CCTAGCAGCCCAGGGTCACTCAAGCATTTCGCTT | -0.213
24 | CGTCCAAGGTCATAGGAGGTCAGAGAAGACAGAT | 5.01
25 | CAAACTAGGTCATGAGGTCAAAGTCCGCTTCCCG | 5.21
26 | TCTGCTAGGTCAAAGATGGTCAGCTAATCTGCTA | 0.0702
27 | TGAATGAGGCTATAAGATCAGGGAACGTTGCAAA | -0.669
28 | CCAACTAGGTCACGAAAGGTCAAAGTCGAATGAC | 7.89
29 | TAGCCTAGGTCATGGGCCAATATACCACGCGAAC | 0.401
30 | CCTACTGGGCCATCCAGAGGTCATTGATCATATG | 6.73
31 | ACAGACGGGTGAGTGAAGGTAACTCAGCTGGACG | -0.31
32 | CTCGAAAGCTCGGTTGAGGTGAGTATACGGATAA | -0.444
33 | TTTAGCAGGCCAGAGGGTCACTCAAGAGGTACGG | -0.56
34 | CCTCGGAGGACCGAAGGTCAGAGCTGTCCGCTTT | -0.056
35 | CGAACTAGGTAATCCAGGACAGTGAATACATTGA | -0.012
36 | GCGGCTAGGTCAACTGATGGTCAGCTAAAGCTCG | 0.177
37 | ATCTCTAGGTAACTAGTTCAGTGAAAGAGAGGAC | -0.0189
38 | GCATATAGGTAATACAATGTGAAAGTCCGATTGT | 0.125
39 | CCTTACGGGTAAAGGTTATAGCACGGGTGGTACG | 0.37
40 | GGAACGAGGGCAAGTTGAGAGCAGAGTTTGATGG | -0.352

tested on: LXRb:RXRa (NR concentration 270 nM, RXRa partner concentration 90 nM); experiment: as above
How it was run: as §1

Row | Sequence | PBM binding z-score
41 | ACAGACAGGTGAGTGAAGCTAACTCAGCTGGACG | -0.865
42 | ATCTCTAGGTAACAAAGTTCAGTGAATGCCGAAC | 1.27
43 | ACTATTAGTAGAGACGAGGGCAACCGATAGGTTG | -0.117
44 | GCAGACAGGTGAAACGCCGGTAACTCAGGGTGGC | -0.313
45 | ATCTCTAGGTAAGACTCAGTTCACTGAAGAACGC | 0.734
46 | CGTCCAAGGTCAATGCTATGTCAGTGAAAGCATT | 3.67
47 | CGTCCAAGGTCATAGGAGGTCAGTGAAGACAGAT | 5.99
48 | CGTCCAATGTCAGCAGGTCAGTGAAAGCGACGTG | 0.392
49 | CCTCCAAGGTCAGCAGGTCAGTGAAAGCGACGTG | 2.93
50 | TCTTGTAGATCAACAAGAGGTTAAGAAAGATCGA | 1.41
51 | GGAACGAGGGCATTCGTGTTGATAGCATGGCGAT | 0.152
52 | GCTAGCAGGCCATTTCGGTCACTCAATGACGGGC | -0.799
53 | TCTAGTTGGTCACGGAGGTCTCACACGACGGGTA | 0.437
54 | ATATGTAGGTTCGCTGGGGTCATTCAGACTAGGC | 4.28
55 | CCAGACAGGTGAAAGGTAACACAGTCTGGTACGC | 0.919
56 | CGAACTAGGTCAAGGACAATGAATCTCCGCACGC | 1.37
57 | CAAACTAGGTCAAACGTCAAAGTCGAGCCAACCA | 3.16
58 | CCTTCCGGGTCACTCCAGGTTATAGCATCGGAGT | 5.1
59 | ACTAGCAGGACAAGGGTCACTCAAGATTAGTCCG | 2.76
60 | ACTCCGAGGACAAAGGTCAGAGCTACGCCAGTGA | 3.99

Row | Sequence | PBM binding z-score
61 | CCTAGTTGGTCAAGGGCACACACGCTATAGGTAC | 0.385
62 | ACTCGGAGGACAAAGGTTAGAGCTACGCCAGTGA | 0.618
63 | CCTAGCAGCCCAGGGTCACTCAAGCATTTCGCTT | 2.17
64 | CGTCCAAGGTCATAGGAGGTCAGAGAAGACAGAT | 6.38
65 | CAAACTAGGTCATGAGGTCAAAGTCCGCTTCCCG | 4.92
66 | TCTGCTAGGTCAAAGATGGTCAGCTAATCTGCTA | 2.07
67 | TGAATGAGGCTATAAGATCAGGGAACGTTGCAAA | -0.726
68 | CCAACTAGGTCACGAAAGGTCAAAGTCGAATGAC | 7.27
69 | TAGCCTAGGTCATGGGCCAATATACCACGCGAAC | 2.56
70 | CCTACTGGGCCATCCAGAGGTCATTGATCATATG | 3.84
71 | ACAGACGGGTGAGTGAAGGTAACTCAGCTGGACG | -0.488
72 | CTCGAAAGCTCGGTTGAGGTGAGTATACGGATAA | -0.393
73 | TTTAGCAGGCCAGAGGGTCACTCAAGAGGTACGG | 1.09
74 | CCTCGGAGGACCGAAGGTCAGAGCTGTCCGCTTT | 0.863
75 | CGAACTAGGTAATCCAGGACAGTGAATACATTGA | -0.349
76 | GCGGCTAGGTCAACTGATGGTCAGCTAAAGCTCG | 1.99
77 | ATCTCTAGGTAACTAGTTCAGTGAAAGAGAGGAC | 0.143
78 | GCATATAGGTAATACAATGTGAAAGTCCGATTGT | -0.0369
79 | CCTTACGGGTAAAGGTTATAGCACGGGTGGTACG | 1.19
80 | GGAACGAGGGCAAGTTGAGAGCAGAGTTTGATGG | 0.383

Source: the supplement of paper PMC6555819
